Pf growth 96h – P. falciparum growth inhibition at 96 hours; Potency, µM (series often up to 28.7 µM), without a hit: top-dose activity change, negative = inhibition, hits mostly inhibitors; P. falciparum luciferase reporter growth, 96 h; AID 504834; 6.9% of 320,000 active; further: potency means the concentration at half of the fitted maximal effect; on the % scale 0 is the no-effect control and ±100 the full control effect
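Compounds incubated with erythrocytes infected by luciferase-expressing P. falciparum (2% hematocrit, 0.05% parasitemia final) for 96 hours, 37 C in 5% CO2. Growth inhibition scored as decreased luciferase luminescence.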
Pf growth 48h – P. falciparum growth inhibition at 48 hours (one generation). P. falciparum luciferase growth in erythrocytes, 48 h. Potency, µM (titrated, usually from 28.7 µM), inactives show top-dose activity change, negative = inhibition, actives largely listed as inhibitors. 5.9% of 310,000 active; further: potency means the concentration at half of the fitted maximal effect; on the % scale 0 is the no-effect control and ±100 the full control effect
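Compounds are pin-transferred into medium, infected erythrocytes (2% hematocrit, 0.1% parasitemia final) are added, and plates sit one parasite generation at 37 C in 5% CO2. Detection reagent is then added and luminescence measured.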
AMA1-RON2 inh – disrupts binding of P. falciparum AMA1 to RON2; 0.2% of 360,000 active; Potency, µM (top dose mostly 58.2 µM), without a hit: top-dose activity change, negative = inhibition, hits mostly inhibitors; AlphaScreen AMA1-biotinylated RON2 peptide binding;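 further: potency means the concentration at half of the fitted maximal effect; 0% = vehicle wells and -100% = peptide control; nearly all actives have a fitted effect of over 45% in size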
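AMA1 (3D7) with his tag at 25 nM final met compounds first, then biotinylated RON2 peptide at 25 nM; detection used donor plus acceptor beads, 10 µg/mL apiece, read by AlphaScreen after 30 min at room temperature.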
Shiga toxin inh – Shiga toxin inhibition; 9.2% of 290,000 active; inhibition, % at 38.7 µM; Vero cells, Shiga toxin protein synthesis inhibition reporter; AID 2315; in the data active means inhibition mostly above about 28%, no sharp cut-off; inactive means mostly below about 43%; further: 0% is about no effect
HCV inh – HCV inhibition. Huh7.5.1 HCVcc-Cre infection, luciferase reporter, 44 h. Potency, µM (highest dose often 41.8 µM), without a hit: top-dose activity change, negative = inhibition, most hits filed as inhibitors. 3.4% of 340,000 active; further: potency means the concentration at half of the fitted maximal effect; on the % scale 0 is the no-effect control and ±100 the full control effect
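Cells seeded at 1,000/well and cultured 4 h, then compounds added followed by HCVcc-Cre virus (~0.5 moi). After 44 h further culture, luciferase substrate was added, plates held 15 min at room temperature, and luminescence read for 15 sec.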
CHX counter – affects cycloheximide protein synthesis inhibition readout, counter-screen; max response, %; AID 2314; cell reporter, cycloheximide protein synthesis inhibition counterscreen; 12% of 300,000 active; in the data active means max response mostly above about 13%, no sharp cut-off; inactive means mostly below about 14%; further: read at 38.3 µM for the half of the compounds with a filed dose; 0% is about no effect
* marks the source's active call; other numbers are inactive results; i = inactive; u = inconclusive; x = no result shown; [ ] = remark or other dose. Rows were chosen to be rich in hits. Some 21% of all compounds tested hit in one or more screens of this group. Unless noted, the call rests on the fitted dose curve; in most records, active means well fitted curve in the direction sought with a large enough effect; inconclusive means small, poorly fitted or top-dose-only effect, or another doubt; inactive means no such curve, though single readings can be large; an effect the other way counts as inactive or inconclusive.

SMILES | Pf growth 96h | Pf growth 48h | AMA1-RON2 inh | Shiga toxin inh | HCV inh | CHX counter
CC(C)C(=O)N1CCN(c2ccc([N+](=O)[O-])c(NC(C)c3ccccc3)c2)CC1 (centres undefined) | -18% | 9.3µM* | -21% | -5 | u | 1
COC(=O)C1=C(C)NC2=C(C(=O)c3ccccc32)C1c1cccc(OC)c1 (centres undefined) | 8% | 1% | -8% | -6 | u | 1
COc1ccc(C(=O)OCC(=O)NC(=O)NC2CCCC2)c(OC)c1 | 24% | 12µM* | 1% | 17 | -8% | 13
CC(C)C[C@H]1CN=C(N(C)C)N1CC1CCCC1 | u | u | 10% | x | 4% | x
Cc1ccc(-c2cnc(-c3ccccc3C(=O)O)o2)cc1 | 42% | 18% | -22% | 61* | 7% | 29*
O=C(Nc1ccccc1)C(=O)Nc1cccnc1 | 243% | 161% | -6% | 53* | 3% | 32*
COc1cc(S(=O)(=O)N2CC(=O)Nc3ccccc32)ccc1NC(C)=O | 6% | -10% | 9% | -4 | -9% | -5
O=C(CSc1nnc2ccccn12)Nc1ncc(Cl)cc1Cl | 82% | x | 0% | 36 | 14% | 23*
COc1cc(/C=C(\C#N)C(=O)NCC2CCCO2)cc(OC)c1OC (centres undefined) | 13% | 8% | 4% | -24 | u | 12
CC1(C2CC2)NC(=O)N(CC(=O)Nc2ccc(C(F)(F)F)cc2)C1=O (centres undefined) | 16% | u | 0% | x | -33% | x
COc1ccc(N2CCN(C(=O)CSc3nnc4c(C)cc5c(C)cc(C)cc5n34)CC2)cc1 | -4% | 2.9µM* | -22% | -8 | u | -1
CCOc1ccc(NC(=O)CSc2ccc(-c3ccccn3)nn2)cc1 | u | u | -28% | -10 | 3% | 1
COc1ccccc1CNC(=O)c1ccc(C)s1 | 6.6µM* | 60% | -17% | 21 | -6% | 3
CCOCCCNC(=S)NC1CC2CCC(C1)N2Cc1ccccc1 (centres undefined) | u | -15% | 4% | -18 | u | -2
Cc1cc(C)cc(-n2ncc3c2CCCC3NC(=O)c2csnn2)c1 (centres undefined) | u | u | -7% | 22* | 3% | 14
CCN(C1CCCCC1)S(=O)(=O)c1ccc(S(=O)(=O)N2CCN(CCC#N)CC2)cc1 | 6.6µM* | u | -4% | 14 | -7% | 0
NS(=O)(=O)c1ccc(S(=O)(=O)N2CCCC(c3ccccc3)C2)cc1 (centres undefined) | x | x | -11% | x | x | x
COc1ccc(C2CC3(CC(C)(C)NC(SC)=N3)Oc3cc(O)cc(C)c32)cc1 (centres undefined) | 0% | u | -10% | -11 | 13µM* | -6
C#CCOCCOCCOCCNc1nc(N2CCOCC2)nc(N2CCN(C(=O)CCCCCCCCCCNC(=O)[C@@H]([C@H](C)O)n3cc(C)nn3)CC2)n1 | u | u | 35% | x | -7% | x
c1cncc(CSc2ccc(-c3cccs3)nn2)c1 | u | 206% | 5% | 44* | u | 26*
COc1ccc(-n2nc([N+](=O)[O-])c(=NCCCN3CCCC3=O)n2O)cc1 | 5% | 34% | 5% | 21 | u | 17
Cc1cccc(C)c1Nc1nnc(SCC(=O)Nc2cc(S(=O)(=O)N3CCCCC3)ccc2Cl)s1 | u | 13µM* | 0% | -2 | u | -2
CC(NC(=O)Nc1ccc2c(c1)OCO2)C1CCCO1 (centres undefined) | 15%[5.75 µM] | 91% | -19% | 72* | 1% | 44*
Cc1ccc(C2=CSC3=NNC4(CCCCC4)NN23)cc1 | 3% | -6% | 73% | 88* | -24% | 53*
Cc1cccc(NC(=O)Cn2nnc3ccccc32)c1 | u | 57% | -2% | 136* | 17% | 44*
SMILES | Pf growth 96h | Pf growth 48h | AMA1-RON2 inh | Shiga toxin inh | HCV inh | CHX counter
CN(CCO)C1=NS(=O)(=O)c2cc([N+](=O)[O-])ccc21 | -27% | 4.1µM* | -2% | -3 | u | 12
O=C(O)c1ccc2c(=O)n3c(nc2c1)/C(=C/c1ccc(F)cc1)CC3 | -12% | 2% | -19% | 3 | 5% | 6
Cc1ccc(SC[C@H](c2ccccc2)N2CCN(CCc3ccccc3)CCC2=O)cc1 | u | u | u | 59* | -14% | 33*
CC(=O)N/C(=C\c1ccccc1)C(=O)OCC(=O)Nc1ccc(C)c(S(=O)(=O)N(C)C)c1 | x | x | -5% | x | 4% | x
C#CCOCCOCCOCCNc1nc(N2CCN(C(=O)CCCCCCCCCCNC(=O)[C@H](CCCCN)n3cc(CCCC(=O)O)nn3)CC2)nc(N2CCN(C(=O)CCCCCCCCCCNC(=O)[C@H](CCCCN)n3cc(CCCC(=O)O)nn3)CC2)n1 | u | u | -3% | x | u | x
Cc1ccc(/C(N)=N/OC(=O)c2ccc3ccccc3c2)cc1 | -20% | u | -6% | 10 | u | 12
CCOc1c(C(=O)CC)cc2c(C)cc(=O)oc2c1C | u | 12µM* | -9% | 7 | u | -3
COc1ccc(C(NC(=O)CN2CCCCCC2)c2ccc(OC)cc2)cc1 | u | u | -5% | -8 | -10% | -2
Cc1ccccc1NC(=O)/C(C#N)=C/c1ccc(-c2ccc(Cl)c(C(=O)O)c2)o1 | 4% | 15% | -1% | 15 | 10% | 12*
CC(C)C(=O)N1CCC2(CC1)Oc1ccc(F)cc1C(=O)C21CC(c2cccnc2)=NO1 (centres undefined) | 20% | -12% | x | 3 | x | -2
CC1CC(C)CN(C(=O)C2CCN(S(=O)(=O)c3cccc4cccnc34)CC2)C1 (centres undefined) | u | -5% | -9% | 2 | 18% | -2
Cc1noc(C)c1S(=O)(=O)Nc1ccc2c(c1)CC(=O)N([C@H](C)CO)C[C@H](C)[C@@H](CN(C)CC1CC1)O2 | x | x | 11% | x | u | x
O=C(Cc1ccccc1)Nc1nc2ccccc2[nH]1 | x | 58% | 42% | 79* | 11% | 26*
CCCN1CCc2c(sc(NC(=O)C3CCN(S(=O)(=O)c4cccs4)CC3)c2C(N)=O)C1 | u | u | -6% | x | u | x
CCN(CC)c1ccc(NC(=O)CCc2nnc3ccc(N4CCCC4)nn23)c(C)c1 | u | 12µM* | -3% | -1 | -18% | 1
CC(C)Sc1nc2c(c(=O)[nH]c(=O)n2C)n1Cc1ccc(Cl)cc1 | 13µM* | u | 0% | -11 | u | -3
Cc1ccc2nc(C)cc(N3CCOCC3)c2c1 | x | 1% | -2% | 38 | 10µM* | 1
COc1ccc(-n2c(-c3ccccc3)cc3c2CCCC3=O)cc1 | u | u | u | -12 | -11% | 9
C/C(=N\NC(=O)CSc1nc2ccccc2o1)c1ccc(O)cc1 | 248% | 37% | 61% | 114* | -5% | 45*
Cc1ccc(C)c(-c2[nH]ncc2CN2CCCC(CO)(Cc3ccccc3C)C2)c1 (centres undefined) | u | u | -14% | -5 | 13µM* | -1
CC(=Nc1cc(C(=O)c2ccccc2)ccc1N)C1=C(O)CC(C)(C)CC1=O | 15% | 127% | 4% | 125* | -3% | 29*
Cc1ccc(NC(=O)COC(=O)c2cc(=O)c3ccccc3o2)cc1F | 31% | -11% | 0% | x | 10% | x
